Source: PubChem BioAssay
Only some compounds are listed: those with a hit (about 7.5% of all), similar ones and a draw of the others.
FLuc counter: counter-screen for miR-21 project: firefly luciferase inhibitors or activators; P08659; purified FLuc, Km substrates, luminescence inhibition; Potency, µM (titrated, usually from 57.5 µM), inactives show at the highest dose activity change, negative = inhibition, most hits filed as inhibitors; 360,000 compounds, 6.9% hits;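 note: plate controls were vehicle for no effect and reference inhibitor for full effect; nearly all actives have a fitted effect of over 55% in size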
Target sequence (P08659 whole entry, looked up): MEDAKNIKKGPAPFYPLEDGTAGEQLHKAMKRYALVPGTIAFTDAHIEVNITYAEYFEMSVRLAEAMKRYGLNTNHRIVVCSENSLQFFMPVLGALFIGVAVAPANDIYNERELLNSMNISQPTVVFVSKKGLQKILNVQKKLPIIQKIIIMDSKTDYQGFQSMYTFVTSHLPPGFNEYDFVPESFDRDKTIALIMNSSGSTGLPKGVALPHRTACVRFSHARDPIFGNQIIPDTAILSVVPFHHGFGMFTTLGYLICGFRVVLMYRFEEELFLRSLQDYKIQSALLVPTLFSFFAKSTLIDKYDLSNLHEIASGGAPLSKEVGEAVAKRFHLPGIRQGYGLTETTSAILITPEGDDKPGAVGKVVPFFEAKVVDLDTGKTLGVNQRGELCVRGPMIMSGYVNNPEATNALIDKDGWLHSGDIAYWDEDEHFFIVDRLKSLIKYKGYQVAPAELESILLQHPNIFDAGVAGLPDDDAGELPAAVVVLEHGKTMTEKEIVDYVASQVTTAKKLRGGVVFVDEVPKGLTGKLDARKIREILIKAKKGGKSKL
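Biochemical qHTS of compounds, final roughly 60 µM downward over six points, against 10 nM purified firefly luciferase using Km concentrations of substrates (10 uM D-luciferin, 10 uM ATP) in Tris acetate pH 7.5 buffer; luminescence output.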
NPC1 prom act: activates the NPC1 promoter | 320,000 compounds, 2.4% hits | Huh7 NPC1 promoter luciferase reporter, 24 h | Potency, µM (highest dose often 9.22 µM), for the others: at the top dose activation, hits mostly activators; note: % of control where 0% means no effect; nearly all actives have a fitted effect of over 60% in size
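Stable NPC1-promoter luciferase Huh7 line; cpd (DMSO) 24 h, 37 °C, 5% CO2; Amplite luciferase reagent 10 min RT; luminescence readout. qHTS format.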
SMN2 splice up: increases expression of the SMN2 splice variant; Potency, µM (highest dose often 46.1 µM), without a hit: at the highest dose activity change, positive = activation, hits mostly activators; HEK293 SMN2-luciferase splicing reporter, luminescence, 30-36 h; AID 1458; 210,000 compounds, 2.8% hits; note: % of control where 0% means no effect; nearly all actives have a fitted effect of over 55% in size
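HEK293 cells carry an SMN2 […]–luciferase reporter in which exon 7 inclusion puts luciferase in frame. Cells were plated 10-12 h before compound addition, then incubated 30-36 h at 37C. ONE-Glo luminescence was read; sodium butyrate at 4.5 mM final served as control.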
ELG1 genotox: genotoxicity induction in ELG1-luciferase HEK293T cells | HEK293T ELG1-luciferase reporter, luminescence, 16 h | Potency, µM (highest dose often 46 µM), for inactives: at the top dose activity change, positive = activation, most hits filed as activators | 330,000 compounds, 1.3% hits | AID 504466; note: % of control where 0% means no effect; nearly all actives have a fitted effect of over 60% in size
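ELG1-luciferase HEK293T cells, 2,000/well; compound pinned in; 16 hr, 37 °C, 5% CO2; ONE-Glo, 30 min RT; luminescence on CCD imager.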
Rab9 prom act: activators of Rab9 promoter. 320,000 compounds, 2.8% hits. Potency, µM (highest dose often 9.22 µM), inactives show at the highest dose activation, negative = inhibition, usual class: activators. Huh7 Rab9 promoter-luciferase reporter, luminescence, 24 h; note: % of control where 0% means no effect; nearly all actives have a fitted effect of over 60% in size
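Stable Rab9-luc Huh7, 1500 cells/well, 2 h settle; cmpd in DMSO, 24 h, 37 °C/5% CO2; luciferase reagent 10 min RT; luminescence.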
* = called active by the depositor; ? = inconclusive; nt = no result given; [ ] = dose if it differs, or a comment. Calls come from the whole dose curve; as a rule, active = well fitted curve in the direction sought with a large enough effect; inconclusive = small, poorly fitted or top-dose-only effect, or another doubt; inactive = no such curve, though single readings can be large; an effect the other way counts as inactive or inconclusive. Potency is the fitted concentration of half-maximal effect.

SMILES	FLuc counter	NPC1 prom act	SMN2 splice up	ELG1 genotox	Rab9 prom act
CCN1CCCC1Cn1c(-c2ccccc2)nc2c(N3CCOCC3)nc(C)nc21 (stereo unspecified)	nt	nt	-7.2%	nt	nt
O=C(COC(=O)C1(c2ccc(F)cc2)CCCC1)Nc1ncc(C(F)(F)F)cc1Cl	-0.9%	-1.0%	6.8%	-0.4%	-6.5%
CCC(=O)Nc1cccc(C(=O)c2ccccc2)c1	-7.6%	-0.2%	3.1%	10.2%	1.7%
NS(=O)(=O)c1ccc(CNS(=O)(=O)c2cccc3nonc23)cc1	-1.1%	-6.4%	nt	-1.5%	-1.1%
CCc1ccc(-c2[nH]nc3nc(-c4cc(OC)ccc4OC)cc(C(=O)O)c23)cc1	1.9µM*	nt	nt	nt	nt
C(=C\c1ccccc1)/C=N/Nc1nc(N2CCOCC2)nc(N2CCOCC2)n1	2.2%	1.5%	-4.0%	-0.6%	-7.1%
O=C(Nc1ccccc1F)NC1CCCCCCC1	12µM*	?	nt	?	3.98µM*
Clc1ccc(SCc2cn3ccccc3n2)cc1	9.53µM*	?	11.2µM*	?	2.51µM*
Cc1nc2cc(C(=O)OCC(=O)Nc3ccc(C#N)cc3)ccc2n1-c1ccccc1	-12.5%	-4.7%	25.3%	1.2%	-2.5%
O=C(COC(=O)Cn1[nH]c(=O)c2ccccc2c1=O)NNC(=O)c1ccccc1	4.9%	2.1%	nt	2.7%	-2.8%
Cc1nc(Cl)c(C(=O)NC(=O)Nc2cccc(C(F)(F)F)c2)c(C)c1[N+](=O)[O-]	-2.8%	1.7%	-45.9%	1.2%	0.2%
COc1ccccc1N(/N=C1\Sc2ccccc2C1=O)C(C)=O	12µM*	25.5%	nt	0.92µM*	4.47µM*
O=C(COc1ncnc2ccccc12)c1ccc2c(c1)OCCO2	4.78µM*	1.12µM*	nt	?	1.12µM*
O=C(CC(c1ccco1)S(=O)(=O)c1ccccc1)c1ccc(F)cc1 (stereo unspecified)	19µM*	0.1%	12.8%	0.6%	-0.7%
COc1ccccc1OCCNC(=O)Nc1ccc(Br)cc1	2.4%	0.3%	10.5%	-3.4%	-2.1%
Oc1[nH]c2ccccc2c1N=Nc1nncc2ccccc12	7.57µM*	?	nt	6.8%	3.55µM*
Cc1ccccc1NC(=O)c1c(C)oc2ccc(O)c(CN(C)Cc3ccccc3)c12	-17.7%	nt	-17.5%	nt	nt
COc1ccc(C(=O)Nc2ccccc2C(=O)Nc2cc(C)ccn2)cc1	1.35µM*	1.78µM*	nt	17.2%	3.55µM*
Oc1ccc(-c2cnc(-c3ccc(O)cc3)nc2)cc1	1.07µM*	1.12µM*	nt	2.91µM*	?
NC(=O)c1ccc(NC(=O)c2cnc3ccccc3n2)cc1	?	?	nt	?	2.51µM*
O=[N+]([O-])c1ccccc1-c1ccc(C(=S)N2CCCC2)o1	21.3µM*	?	11.2µM*	-6.1%	2.82µM*
CCN(CC)c1ccc(/C=N/NC(=O)Cc2ccc(OC)c(OC)c2)cc1	?	-0.3%	nt	0.6%	-12.7%
O=C(Cc1ccc2cccnc2c1)c1ccc(O)cc1O	21.3µM*	26.6%	-2.9%	?	?
CC(C)N1C(=O)CN(C2CCCCCC2)C(=O)C1c1ccccc1F (stereo unspecified)	-14.0%	3.55µM*	6.6%	?	?
Cc1cccc(NC(=S)NNC(=O)c2ccccc2OC(F)F)c1	-10.9%	12.3%	?	-7.3%	10.9%
SMILES	FLuc counter	NPC1 prom act	SMN2 splice up	ELG1 genotox	Rab9 prom act
CSc1nc2cc3c(cc2n1C(=O)c1ccc(C)cc1)OCCO3	?	3.3%	7.1%	8.2%	15.6%
CCOC(=O)C1CCN(c2c(C(=O)c3ccc(OC)cc3)cnc3ccccc23)CC1	2.3%	nt	18.2%	nt	nt
CCc1ccc(C(=O)CSc2nc3cc(S(=O)(=O)N4CCOCC4)ccc3n2CC)cc1	13.5µM*	4.4%	-7.7%	4.7%	0.7%
CCCn1c(C)cc(/C=C(\C#N)C(=O)OCC(=O)NC(=O)NCC)c1C	12µM*	-0.2%	6.4%	2.9%	-7.3%
O=S(=O)(c1cccc(C(F)(F)F)c1)N1c2ccccc2-n2cccc2[C@H]1c1cccnc1	nt	nt	-41.7%[9.22 µM]	nt	nt
CCOc1ccc(NC(=O)CSc2ncn[nH]2)cc1	?	10.9%	1.2%	10.6%	21.8%
COC(=O)c1ccc(NC(=O)CSCC(=O)OCC(=O)c2ccc(Br)cc2)cc1	12µM*	-3.0%	-10.5%	-0.2%	1.2%
COc1ccccc1N1CCN(CCCNC(=O)c2cnn(-c3cccc(Cl)c3)c2C2CCN(C(=O)OC(C)(C)C)CC2)CC1	-2.0%	nt	nt	nt	nt
O=C(NC1CCCCCCC1)c1cccc(Cl)c1	15.1µM*	?	nt	?	?
COc1ccccc1C(CNC(=O)C1CC(=O)N(Cc2ccc(C)cc2)C1)N1CCCC1 (stereo unspecified)	-1.4%	-0.8%	nt	-1.7%	1.0%
C=CCn1cccc(/C=C/C(=O)c2ccc(C(C)(C)C)cc2)c1=S	13.5µM*	-1.4%	-104.1%	-18.9%	-8.2%
Cc1ccc(S(=O)(=O)c2nc(Cc3ccccc3)oc2N2CCOCC2)cc1	-1.3%	1.7%	nt	3.5%	-6.7%
Cc1ccc(NS(=O)(=O)c2ccc(C(=O)Nc3nncs3)cc2)cc1	nt	nt	nt	-2.9%	nt
O=C(CSCc1ccc(Cl)cc1)c1ccco1	15.1µM*	12.3%	-4.2%	10.8%	8.4%
COc1ccc(CNc2ccc(N3CCOCC3)cc2)cc1	26.9µM*	13.0%	nt	-3.4%	?
CCc1c(C)sc2c1CCN(Cc1ccccc1)C2c1ccccc1 (stereo unspecified)	1.3%	nt	nt	nt	nt
CCn1nc(C(=O)OCC(=O)NCC(C)C)c2ccccc2c1=O	-2.4%	-5.1%	-4.3%	2.9%	0.6%
CCCCNS(=O)(=O)c1cc2c3c(c1)CCN3C(=O)CC2	1.0%	-3.0%	nt	13.2%	-0.1%
Cc1nc(N)sc1-c1csc(Nc2ncccn2)n1	3.01µM*	?	5.62µM*	23.1µM*	0.562µM*
CS(=O)(=O)N1CCc2cc(-c3csc(NC(=O)C(c4ccccc4)c4ccccc4)n3)ccc21	0.0%	-1.2%	6.6%	-1.6%	-6.9%
Cc1cc(O)ccc1N/C=C/c1onc(C)c1[N+](=O)[O-]	?	3.16µM*	20µM*	?	2.51µM*
CCc1nnc(NC(=O)CSc2ccc(-c3ccc(-n4cccn4)cc3)nn2)s1	1.2µM*	?	nt	5.8µM*	2.51µM*
C/C(=N\NC(=S)Nc1cc(S(=O)(=O)N2CCOCC2)ccc1Cl)c1ccccc1F	26.9µM*	-5.2%	-82.3%	7.9%	-14.7%
COc1ccccc1C(=O)NC(=S)Nc1ccc(NC(=O)c2ccco2)cc1	-2.2%	0.0%	nt	7.3%	2.1%
Cc1cc(-c2cccc([N+](=O)[O-])c2)nc2ccc3ccccc3c12	2.69µM*	?	-13.6%	8.6%	?
Cc1ccc(C(=O)NCCC(=O)N2CCCC2)cc1	10.7µM*	3.98µM*	nt	23.1µM*	3.16µM*
O=C(c1cc(-c2ccc(F)cc2)on1)N1CCCC1	2.69µM*	0.794µM*	nt	?	0.631µM*
COc1ccc(-c2cnnc(N/N=C/c3ccc(O)c(O)c3)n2)cc1	2.69µM*	-12.8%	?	11.7%	-9.4%
Cc1ccc(C(=O)O/N=C(\N)c2ccccc2)c(Cl)c1	0.0849µM*	2.24µM*	nt	?	0.794µM*
